Laboratory results from article PMC12864922, “TDP-43 directly inhibits mRNA accumulation in neurites through modulation of mRNA stability”.
In all, about 9,900 sequences were measured (“r (bound/input frequency ratio)”: median about 0.7, highest 2% from about 6.5 on). Shown is part of a subset that was picked to be rich in the highest values.

B1: ENSMUSG00000061578.285|Ksr2 (ssRNA)
RNA: GGGAGUUCUACAGUCCGACGAUCGCUUCGAUAUCCGCAUGCUAGGAUAUAUCUCUGUGGCCAGGGCUGGACUGAGACUGACCCCCUCCUACUAAGCAUCUUAGAGUUUCUCUUUUCUCUUUAAUUGCAUCAGGACCCCUUUGGUCCAUGUACCCCGGUCUCUGUCACAUGCCUUUGUAUCUUGGAGGAAGUAAGAGAGGAGAGAGCCAGGGAGGGCUGAAGCUCUGGGACCCUGAAGUGUCCCCCGGGAACUGGGACUCACUCAUCUUCUCCUGUUUGUAGCUCAAUGACCCAGUGGGUCACACUCUUGCGGUCGCACUAGUGUGGAAUUCUCGGGUGUCAAGG
B2: ENSMUSG00000029028.201|Lrrc47 (ssRNA)
RNA: GGGAGUUCUACAGUCCGACGAUCGCUUCGAUAUCCGCAUGCUAAGCACACAGCUGCCAUCCCUCGAGCCACAGUGCCUGGUCCUAAGGACCCAGCAGCUGCACAGAGGACUUGGUGGCCCCGUGCCUUGCCAUCUGGCUGAGAAGAGAACCAGACCCUCAGCCUUCCCCCUCGACACCUUCUCGUUGGUGACCUCUGACCUUAAAGGACCAUUUCUACCUUCUGUAAAAGAACACCUGUUUGGGGUUGCGUGCGGCUUUCAUCCUAAGGCCGUGCGAGAGCCGUUAGCUGUCAGAACUAGUGACUCUUGCGGUCGCACUAGUGUGGAAUUCUCGGGUGUCAAGG
B3: ENSMUSG00000028439.16|Fam219a (ssRNA)
RNA: GGGAGUUCUACAGUCCGACGAUCGCUUCGAUAUCCGCAUGCUAAUUCAGUAGUGGGCGGGGUCGCCGCGGUGCACGGGGCGCUGACCUGGGCCCGGUGGGAUGCAGCAGGAGAGACCCCUACCCUGCUGGUCCACUGGUCCCCAGCCCCGCGCCUCUUAGAGCCGCCAACCUCGUAACAGUCAUUGCUUCCUCCUAUGGUAGGACGUGUACCUCUGUGUGUUCAAGGAGCCGGAGAAACCAAAACCGGGUCUGUCUCCAGCCCCGGGGCUGAGGAGGGGUGGGCACUGUUUGUUCGGUUACUUCUCUUGCGGUCGCACUAGUGUGGAAUUCUCGGGUGUCAAGG
B4: ENSMUSG00000031028.682|Tub|139:143;183:187;256:260 (ssRNA)
RNA: GGGAGUUCUACAGUCCGACGAUCGCUUCGAUAUCCGCAUGCUACUAUUUUGGAGUGGUCAGACAUUUUAUUUUUGUUCAAAAUUAUCUGGAGUUUUAGACAAACUUGCAAAACUGUGCUUUUAUUAAGUGACUUUUUGAAUAAACUUUUUGGUAUUCUGAAGCAAAUGUAUUUAUUUAUUGCAUACUGCAAUGACAAACUUGGUAUUUUCCCAUAAUGACAUUAUCAUACUUGUAGAAUUUAGUGUUUGUCUAAGUACAGACAUGUAUCAACACAUUAAACUUGAACUGUUUGACGGCACACACUCUUGCGGUCGCACUAGUGUGGAAUUCUCGGGUGUCAAGG
B5: ENSMUSG00000090935.52|Synj2bp (ssRNA)
RNA: GGGAGUUCUACAGUCCGACGAUCGCUUCGAUAUCCGCAUGCUAGUGUCCCUGAGAGUACAGCACAGGUUACCAGUGCAGAAUGGACCUAUAGUACAUCGAGGUGAAGGAGAGCCAAGUGGAGUUCCUGUAGCUAUGGUGCUGCUACCAGUGUUUGCCCUCACCAUGGUAGCAGUUUGGGCCUUCGUGAGAUACCGAAAGCAGCUUUGAAAUGCUUGCUGUCUUCCAGUGUGUCCAAUGAACUCUCUCUCUCACUCACCAUCUCUGACAUCCUCCCAUAUUCUUUCUCCUCCACAUAGCCAAUACUCUUGCGGUCGCACUAGUGUGGAAUUCUCGGGUGUCAAGG
B6: ENSMUSG00000061578.273|Ksr2 (ssRNA)
RNA: GGGAGUUCUACAGUCCGACGAUCGCUUCGAUAUCCGCAUGCUAGGCCCUGGGCUCCAGAGUCGCUGAAGACCACUCUCCACAGCAGCUGUAACCCCAUCUAACAAGCCCUGUUCUGGAUAUAUCUCUGUGGCCAGGGCUGGACUGAGACUGACCCCCUCCUACUAAGCAUCUUAGAGUUUCUCUUUUCUCUUUAAUUGCAUCAGGACCCCUUUGGUCCAUGUACCCCGGUCUCUGUCACAUGCCUUUGUAUCUUGGAGGAAGUAAGAGAGGAGAGAGCCAGGGAGGGCUGAAGCUCUGGGACCCUCUUGCGGUCGCACUAGUGUGGAAUUCUCGGGUGUCAAGG
B7: ENSMUSG00000058297.284|Spock2|1:18;137:142 (ssRNA)
RNA: GGGAGUUCUACAGUCCGACGAUCGCUUCGAUAUCCGCAUGCUAACACACACACACACACACAGAGAGAGAGAGAGAGAGAGAGAGAGAGAGAGAGAGAAAGAGAGAGAGAAUGAGAGAGAAUGAGAGAGAGAAUACCCGAGGGCCACCCUGAUGCCCAGGAAGAGUGAGGGCAGCCCCCACACACGUGGAAGAGGCUGGGCAGCUAGCUACUGGGGACCUUGUGCUGAGGCUUCCAGGACAAAGCCCCAGUCUGGCUCUCCCCCAGCCUCUCAGGGGCACUGGCUGGUCACAUCCACUGAGUACUCUUGCGGUCGCACUAGUGUGGAAUUCUCGGGUGUCAAGG
B8: ENSMUSG00000058297.297|Spock2|59:64 (ssRNA)
RNA: GGGAGUUCUACAGUCCGACGAUCGCUUCGAUAUCCGCAUGCUAUGAGAGAGAGAAUACCCGAGGGCCACCCUGAUGCCCAGGAAGAGUGAGGGCAGCCCCCACACACGUGGAAGAGGCUGGGCAGCUAGCUACUGGGGACCUUGUGCUGAGGCUUCCAGGACAAAGCCCCAGUCUGGCUCUCCCCCAGCCUCUCAGGGGCACUGGCUGGUCACAUCCACUGAGUAUUGAUCGGUUGGACUUUAGGGAAGAGCCUCCUCCUUCCCAUUCCUUUCUGCCACCCUGGAAUGGCCACCUUAAUCGUCCUCUUGCGGUCGCACUAGUGUGGAAUUCUCGGGUGUCAAGG
B9: ENSMUSG00000058297.285|Spock2|1:12;131:136 (ssRNA)
RNA: GGGAGUUCUACAGUCCGACGAUCGCUUCGAUAUCCGCAUGCUAACACACACACACAGAGAGAGAGAGAGAGAGAGAGAGAGAGAGAGAGAGAAAGAGAGAGAGAAUGAGAGAGAAUGAGAGAGAGAAUACCCGAGGGCCACCCUGAUGCCCAGGAAGAGUGAGGGCAGCCCCCACACACGUGGAAGAGGCUGGGCAGCUAGCUACUGGGGACCUUGUGCUGAGGCUUCCAGGACAAAGCCCCAGUCUGGCUCUCCCCCAGCCUCUCAGGGGCACUGGCUGGUCACAUCCACUGAGUAUUGAUCCUCUUGCGGUCGCACUAGUGUGGAAUUCUCGGGUGUCAAGG
B10: ENSMUSG00000058297.286|Spock2|1:6;125:130 (ssRNA)
RNA: GGGAGUUCUACAGUCCGACGAUCGCUUCGAUAUCCGCAUGCUAACACACAGAGAGAGAGAGAGAGAGAGAGAGAGAGAGAGAGAGAAAGAGAGAGAGAAUGAGAGAGAAUGAGAGAGAGAAUACCCGAGGGCCACCCUGAUGCCCAGGAAGAGUGAGGGCAGCCCCCACACACGUGGAAGAGGCUGGGCAGCUAGCUACUGGGGACCUUGUGCUGAGGCUUCCAGGACAAAGCCCCAGUCUGGCUCUCCCCCAGCCUCUCAGGGGCACUGGCUGGUCACAUCCACUGAGUAUUGAUCGGUUGGCUCUUGCGGUCGCACUAGUGUGGAAUUCUCGGGUGUCAAGG
B11: ENSMUSG00000028439.112|Fam219a|120:124 (ssRNA)
RNA: GGGAGUUCUACAGUCCGACGAUCGCUUCGAUAUCCGCAUGCUACAAAGGGAUACUGUCUCUCCAUUAGAUAACUCCUUCCACUGUCUCCCUCCCCCGCUUUCUUACUUUCUGAGGGUUGGGAAGGUAAGAUGGGCCUUAGAGAGAAGCCAGGUUUGGGGAUGCAUACACCUGUUCUCACCGGUCUCUAACCAGUGCAUCUGUCUCUCUGCCUCAUCCCCACACCGCCCUGCCACCCCCAGUCUUCUGUCUAUUGGUUCCAGGCUGGAAGCAAGAGAUAAGGCUGGCCUCCUGUGCCCCAUUGCCUCUUGCGGUCGCACUAGUGUGGAAUUCUCGGGUGUCAAGG
B12: ENSMUSG00000031028.669|Tub (ssRNA)
RNA: GGGAGUUCUACAGUCCGACGAUCGCUUCGAUAUCCGCAUGCUAAUUUCUCUAGCUGAGAGCACACUUAGCCAGUUUUCACGCCUAGAACAUAUAUGUCGAUUUGCACAUGAUUGUCUUUUCCUAUUUUGGAGUGGUCAGACAUUUUAUUUUUGUUCAAAAUUAUCUGGAGUUUUAGACAAACUUGCAAAACUGUGCUUUUAUUAAGUGACUUUUUGAAUAAACUUUUUGGUAUUCUGAAGCAAAUGUAUUUAUUUAUUGGUAUGUGCAAUGACAAACUUGGUAUUUUCCCAUAAUGACAUUAUCUCUUGCGGUCGCACUAGUGUGGAAUUCUCGGGUGUCAAGG
B13: ENSMUSG00000061578.833|Ksr2 (ssRNA)
RNA: GGGAGUUCUACAGUCCGACGAUCGCUUCGAUAUCCGCAUGCUACUCACAGUUUCAAAGGGCUCAGUCCAUAGCUGCCUGACUCUGUGUUUCUAGGCCUUUCUUGAGGCAAGUGUUCAUCAUGAUAGUGUGAGGGUGAGGAGGAGUUUCUUCAUGGCAAACAGGAAGCAAAGAGCAAUACAGGAAAAGGUCAGGGGUGAGAUGUGUCAUUGCCACUUCCUCCAGCUAGGACCUUUGAGCAUCACAUUGUGAAGCCAUCCAGGGACUUGGGGGUUAGGUCAGAGGUAUCAAUACAUCUCCGGAAACUCUUGCGGUCGCACUAGUGUGGAAUUCUCGGGUGUCAAGG

Target: TDP-43 (Homo sapiens, UniProt Q13148 1-414)
Assay: RNA Bind-n-Seq with designed 260-mer pool; 25 mM Tris-HCl, 150 mM KCl, 3 mM MgCl2, BSA (printed 500 mg/mL), 20 units/mL SUPERase IN; pH not stated; 500 nM RNA pool, 1 h, 4 C; TDP-43 5, 50, 500 nM; high values mean tight binding
Conditions: protein: recombinant; tags: SBP (GST cleaved off with PreScission; pGEX-GST-SBP)
Outline: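 Duplicate measurements used two independent batches of recombinant SBP-tagged TDP-43, which was captured on streptavidin beads at 5, 50 or 500 nM. The beads were incubated with 500 nM of an in vitro-transcribed 260-nt 3′ UTR oligo pool for 1 h at 4 °C in 25 mM Tris-HCl, 150 mM KCl, 3 mM MgCl2, BSA and SUPERase IN. After washing, biotin elution, reverse transcription, PCR amplification and sequencing, binding was expressed as R: each oligo's normalized read abundance in the bound sample over its abundance in input.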

Chain of TDP-43 (Q13148 whole entry): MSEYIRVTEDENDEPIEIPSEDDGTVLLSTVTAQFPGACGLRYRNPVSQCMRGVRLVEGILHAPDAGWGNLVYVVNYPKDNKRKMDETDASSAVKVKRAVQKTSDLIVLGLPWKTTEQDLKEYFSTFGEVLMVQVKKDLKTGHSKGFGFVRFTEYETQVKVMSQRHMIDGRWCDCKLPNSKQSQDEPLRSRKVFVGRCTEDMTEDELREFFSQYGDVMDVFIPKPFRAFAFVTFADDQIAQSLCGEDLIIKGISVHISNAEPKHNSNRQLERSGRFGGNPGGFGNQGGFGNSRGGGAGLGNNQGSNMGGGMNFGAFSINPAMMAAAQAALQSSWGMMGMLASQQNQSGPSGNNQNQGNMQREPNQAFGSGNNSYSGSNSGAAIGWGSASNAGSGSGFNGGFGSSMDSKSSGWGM

| Binder | binding signal |
| --- | --- |
| B1 | 0.368 R (bound/input frequency ratio) |
| B2 | 0.156 R (bound/input frequency ratio) |
| B3 | 0.466 R (bound/input frequency ratio) |
| B4 | 0.0217 R (bound/input frequency ratio) |
| B5 | 1.19 R (bound/input frequency ratio) |
| B6 | 0.384 R (bound/input frequency ratio) |
| B7 | 8.98 R (bound/input frequency ratio) |
| B8 | 6.44 R (bound/input frequency ratio) |
| B9 | 7.3 R (bound/input frequency ratio) |
| B10 | 6.42 R (bound/input frequency ratio) |
| B11 | 0.515 R (bound/input frequency ratio) |
| B12 | 0.0963 R (bound/input frequency ratio) |
| B13 | 1.23 R (bound/input frequency ratio) |
